Mito fusion act – inhibitors of mitochondrial division or activators of mitochondrial fusion; Potency, µM (highest dose often 46.1 µM), for the others: at the highest dose growth rescue (activation), most hits filed as activators; S. cerevisiae fusion-defective mutant growth rescue, CellTiterGlo 48 h; 320,000 tested, 0.23% active; AID 485298; further: potency means the concentration at half of the fitted maximal effect; % of control where 0% means no effect; nearly all actives have a fitted effect of over 45% in size
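Temperature-sensitive fusion-defective S. cerevisiae (e.g. fzo1-1, mgm1-5) were grown with compound in YPEG medium (3% ethanol, 3% glycerol) for 48 hours at 37C. Growth rescue was measured as viability by CellTiterGlo luminescence after 10 minutes at ambient.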
TCR act – activators of T cell receptors | 330,000 tested, under 10 active | Potency, µM (doses to about 9.22 µM), for inactives: top-dose activation of IL-2 secretion, hits mostly activators | primary human leukocytes, anti-CD3, IL-2 HTRF, 48 h | AID 504894; further: % of control where 0% means no effect
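Primary human leukocytes incubated 48 hr with anti-CD3 beads plus compound, without co-stimulation. Secreted IL-2 measured by HTRF (europium cryptate/d2 anti-IL-2 pair, 320 nm excitation, 665 nm emission).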
ClpP mod – qHTS Assay for Activators of ClpP; Potency, µM (highest dose often 57.5 µM), for inactives: top-dose activity change, negative = active; AID 651965, 2013; purified B. subtilis ClpP, FRET peptide cleavage, 20 min; 340,000 tested, 1.9% active; ATP-dependent Clp protease proteolytic subunit (Bacillus subtilis (strain 168)), P80244; active means well fitted falling curve with a large enough effect; inconclusive means small, poorly fitted or top-dose-only effect; inactive means no such curve, though single readings can be large or run the other way; further: potency means the concentration at half of the fitted maximal effect; the source files actives as falling curves though it sought activators and does not explain the sign; nearly all actives have a fitted effect of over 65% in size
Target sequence (P80244 whole entry, looked up): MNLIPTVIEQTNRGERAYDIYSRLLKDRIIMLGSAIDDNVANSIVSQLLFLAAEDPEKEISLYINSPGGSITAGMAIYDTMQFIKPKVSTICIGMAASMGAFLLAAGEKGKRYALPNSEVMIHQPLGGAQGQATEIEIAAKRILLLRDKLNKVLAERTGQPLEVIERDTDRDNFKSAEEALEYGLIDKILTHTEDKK
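FRET quenching reversal measured ClpP activation: 10 microg/mL B. subtilis ClpP at pH 8 with the FRET-FV decapeptide, read at 430 nm after 320 nm excitation. The 20-min minus 0-min signal was scaled between DMSO/no-enzyme wells and ADEP (5.8 microM final).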
AT treatment – potential ataxia-telangiectasia treatments restoring KAP-1 phosphorylation. F2112 A-T fibroblasts, KAP-1 phosphorylation AlphaLISA; neocarzinostatin DNA damage 30 min before lysis. Potency, µM (highest dose often 57.5 µM), without a hit: at the highest dose activation, hits mostly activators. 320,000 tested, 0.19% active. AID 485349; further: potency means the concentration at half of the fitted maximal effect; % of control where 0% means no effect; nearly all actives have a fitted effect of over 45% in size
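ATM-like activity read as KAP-1 phosphorylation via AlphaLISA donor/acceptor antibody pairs after lysis and 6 hr at 25C. Cells were ATM-null patient fibroblasts (F2112, hTERT), dosed 60 min, then exposed to the DSB inducer NCS for 30 min.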
Glioma ERSR ind – ER stress response induction in glioma; U87-MG GRP78 promoter luciferase reporter, 16 h; Potency, µM, inactives show at the highest dose activation, usual class: activators; 420,000 tested, 0.02% active; AID 602332; further: potency means the concentration at half of the fitted maximal effect; series mostly up to about 76 µM; % of control where 0% means no effect; nearly all actives have a fitted effect of over 35% in size
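Stably transfected U87-MG human glioma cells carrying a GRP78-based luminescent sensor were seeded at 1000 cells/well, pin-dosed with compounds and incubated 16 h. Luciferase reagent was then added, and end-point luminescence was read after 10 min at room temperature.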
MBNL1 CUG block – inhibitors of human MBNL1 binding to CUG repeat RNA; Q9NR56; TR-FRET MBNL1-His/biotin-(CUG)12 binding, 665/545 ratio; Potency, µM (doses to about 57.5 µM), without a hit: top-dose activity change, negative = inhibition, most hits filed as inhibitors; 280,000 tested, 0.036% active; AID 2675; active means well fitted inhibition curve with a large enough effect in the signal ratio, with a control signal flat, not every such curve was filed as active; inconclusive means small, poorly fitted or top-dose-only effect, or effect the other way, or a change in a side signal; inactive means no such curve, though single readings can be large or run the other way; the % refers to the signal ratio; further: potency means the concentration at half of the fitted maximal effect; on the % scale 0 is the no-effect control and ±100 the full control effect
Target sequence (Q9NR56 whole entry, looked up): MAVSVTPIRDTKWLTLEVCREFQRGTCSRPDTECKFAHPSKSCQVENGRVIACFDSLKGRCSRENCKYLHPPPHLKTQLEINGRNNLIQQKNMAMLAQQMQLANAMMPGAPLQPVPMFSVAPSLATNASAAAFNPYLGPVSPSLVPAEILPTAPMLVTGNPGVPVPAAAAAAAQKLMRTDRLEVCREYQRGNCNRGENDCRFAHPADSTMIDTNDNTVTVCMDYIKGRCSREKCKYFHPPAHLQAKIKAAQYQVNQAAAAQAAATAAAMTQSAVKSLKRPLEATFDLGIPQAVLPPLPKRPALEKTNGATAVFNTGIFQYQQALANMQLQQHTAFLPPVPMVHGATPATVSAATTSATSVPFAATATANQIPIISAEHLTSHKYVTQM
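TR-FRET between His-tagged MBNL1 and biotin-(CUG)12 RNA, detected with Tb anti-His antibody (0.055 ng/ul) and streptavidin-XL665 (5 nM), 60 min at room temperature. Compounds titrated 92 nM to 58 uM; 665/545 nm ratio normalized to buffer and complex controls.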
Numbers without * were called inactive; ? = inconclusive; nt = no result shown; ! = repeats disagree; [ ] = another dose, or the depositor's remark. A selection: hits, their analogues and other compounds. The true share with any hit is near 1.8%. Unless noted, the call rests on the fitted dose curve; in most records, active means well fitted curve in the direction sought with a large enough effect; inconclusive means small, poorly fitted or top-dose-only effect, or another doubt; inactive means no such curve, though single readings can be large; an effect the other way counts as inactive or inconclusive.

SMILES | Mito fusion act | TCR act | ClpP mod | AT treatment | Glioma ERSR ind | MBNL1 CUG block
Cc1ccc(C23CC4CC(CC(CC(=O)NC(C)(C)CO)(C4)C2)C3)cc1 | 18µM* | -1% | 1% | -9% | 0% | -1%
Cc1nc(-c2coc3cc(OCC(=O)O)ccc3c2=O)cs1 | -5% | -2% | 35µM* | -3% | -12% | -1%
O=C1NC(=O)C(Cc2ccccc2F)(C2CCN(Cc3cccn3-c3cccnc3)CC2)N1 (stereo unspecified) | nt | nt | nt | nt | -7% | nt
Fc1ccccc1N=C1NN=C(c2ccccc2)CS1 | 16% | 1% | 10µM* | -7% | 2% | 3%
Cc1ccc(Nc2nc(CSc3nnc(-c4cccnc4)n3-c3ccccc3C)cs2)cc1 | 28% | 4%[46.1 µM] | 28µM* | -2% | -1% | -8%
COc1ccc(C(O)c2nc(/C=C/c3ccc(C(F)(F)F)cc3)cs2)cc1 (stereo unspecified) | nt | nt | 25µM* | nt | -3% | nt
CC(C)[C@H](N)C(=O)N[C@@H](CCC(N)=O)C(=O)NCC(=O)N[C@@H](CCC(=O)O)C(=O)N[C@@H](CCC(=O)O)C(=O)N[C@@H](CO)C(=O)N[C@@H](CC(N)=O)C(=O)N[C@@H](CC(=O)O)C(=O)N[C@@H](CCCCN)C(=O)O | nt | nt | nt | nt | 0% | nt
CCOC(=O)c1c(NC(=O)Nc2ccccc2)sc(C)c1C | -4% | 2% | 20µM* | -2% | -3% | 6%
Cc1ccc(N(CC(=O)Nc2ccccc2C(=O)NCc2ccco2)S(=O)(=O)c2ccccc2)cc1C | 5% | 4% | 22µM* | -2% | -5% | 1%
O=C(Nc1ccc(Br)cc1F)c1sccc1-n1cccc1 | 6% | -15% | 2% | 6% | -1% | 0%
COc1ccc(CNC(=O)c2cc3cccc4c3n2CC(C)S4)cc1OC (stereo unspecified) | nt | nt | 32µM* | nt | -3% | nt
COc1cc2ncnc(N3CCN(C(=O)Nc4ccc(Oc5ccccc5)cc4)CC3)c2cc1OC | nt | nt | -4% | nt | -4% | nt
C=CS(=O)(=O)O | nt | nt | nt | nt | -4% | nt
Cc1c(S(=O)(=O)N(C)C2CCCCC2)c(=O)n(C)c(=O)n1C | -4% | -1% | 13µM* | -6% | -3% | nt
CCOC(=O)c1c(C)[nH]c(C=O)c1Cc1cccc(Cl)c1 | 13µM* | 8%[46.1 µM] | 3% | 6% | -5% | 0%
CCc1ccc(N=c2c([N+](=O)[O-])nn(-c3ccccc3)n2O)cc1 | 18µM* | -18% | 0% | -4% | 4% | ?
COc1cc(NS(=O)(=O)c2ccc(N)cc2)nc(C)n1 | nt | nt | nt | nt | -3% | nt
CC(=O)Nc1ccc(/C=C/c2ccccn2)cc1 | nt | nt | -12% | nt | -1% | nt
CCCCCN1C=CC=C/C1=C\C=C(C#N)C#N | -3% | 4% | nt | -8% | -2% | ?
Cc1cnc(-n2ncc(C(=O)NCCc3ccncc3)c2-c2cccs2)nc1-c1ccc(F)cc1 | nt | nt | nt | nt | -2% | nt
c1ccc2nccnc2c1 | nt | nt | -23% | nt | -10% | nt
Cc1ccc(S(=O)(=O)N(Cc2cccc(Cl)c2)C(=O)N2CCN(C)CC2)cc1 | 6% | 0% | 14µM* | 1% | -2% | nt
O=C(/C=C/c1ccc2c(c1)OCO2)NCCSCc1cccc(Cl)c1 | 2% | 7% | 32µM* | 2% | -3% | 8%
CCC1(C)Cc2c(c(=O)n(-c3ccccc3)c3ncnc(N)c23)CO1 (stereo unspecified) | -3% | 0% | 16µM* | -1% | -4% | ?
COc1ccc(S(=O)(=O)N2CCCCC2)cc1NC(=O)c1ccco1 | 3% | -4% | 16µM* | 1% | -4% | -4%
SMILES | Mito fusion act | TCR act | ClpP mod | AT treatment | Glioma ERSR ind | MBNL1 CUG block
Cc1nn2c(nc(N3CCCCC3)c3ccccc32)c1C=O | 25% | -2%[46.1 µM] | 13µM* | nt | 1% | -6%
COc1ccc(C(=O)N(Cc2ccccc2)Cc2cc3cc4c(cc3[nH]c2=O)OCCO4)cc1 | 2% | -3% | ? | 10% | -4% | -1%
O=C(c1cccc(Cl)c1)N1CCC(N2CCC(C(=O)N3CCOCC3)CC2)CC1 | -1% | -21% | nt | 1% | -4% | 1%
Cc1cc(C)n(C(=O)c2ccccc2[N+](=O)[O-])n1 | 0% | 6%[46.1 µM] | 35µM* | 0% | -2% | ?
CC(=O)N(/N=C/c1ccc([N+](=O)[O-])o1)c1nc2ccccc2c(=O)n1-c1ccccc1 | 7% | -1% | -1% | 13µM* | -2% | ?
C(=Nc1cnc2ccccc2c1)c1ccnc2ccccc12 | nt | nt | 4% | nt | 3% | nt
CCc1nc(SCC(=O)N2CCc3cc(OC)c(OC)cc3C2)c(C#N)cc1C | nt | -4% | 32µM* | nt | -3% | nt
CC(C)c1onc(-c2c(Cl)cccc2Cl)c1COc1ccc(/C=C/c2cccc(C(=O)O)c2)c(Cl)c1 | nt | nt | nt | nt | -2% | nt
COc1ccc(-c2cc(C(F)F)n3ncc(C(=O)N4CCN(C)CC4)c3n2)cc1 | 0% | 0%[46.1 µM] | 25µM* | 3% | -2% | 25%
CCC(C)CC(C)CC(C)C(=O)/C=C(/O)C(C)CC(C)C/C=C/C(C)C(O)C(C)C(O)CC1CCC(C)(C)O1 (stereo unspecified) | nt | nt | nt | nt | 11% | nt
Brc1ccc(-c2ccc(/C=N/Nc3nc(N4CCOCC4)nc(N4CCOCC4)n3)o2)cc1 | -4% | 0% | nt | -3% | -2% | nt
COc1ccc2[nH]c(=O)c(CN(Cc3ccco3)Cc3nnnn3Cc3ccccc3)cc2c1 | -8% | 1% | 25µM* | ? | 0% | ?
COc1ccc(OC)c(/C=C/c2cc3ccccc3cn2)c1 | nt | nt | -25% | nt | 0% | nt
Clc1ccc(OCCn2c(-c3ccco3)nc3ccccc32)cc1 | 25% | 5% | ? | -2% | 0% | -6%
O=C(COC(=O)CNC(=O)C1CCCCC1)Nc1ccccc1 | nt | 7% | nt | 11% | -2% | nt
CCOC(=O)C1CCN(CC(=O)N2CCCc3c2c(=O)oc2ccc(OCc4ccccc4)cc32)CC1 | nt | nt | -11% | nt | -3% | nt
CCc1noc(C)c1C(=O)N1CCOc2ccc(CN3CCN(c4ccccn4)CC3)cc2C1 | nt | nt | nt | nt | -6% | nt
